A selection: hits, their analogues and other compounds. The true share with any hit is near 2.4%.
GLS inh – qHTS for Inhibitors of Glutaminase (GLS). Glutaminase kidney isoform, mitochondrial (Homo sapiens), O94925. GLS enzymatic activity, qHTS titration. Potency, µM (top dose mostly 45.5 µM), usual class: inhibitors. 410,000 tested, 0.21% active
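Human kidney-isoform GLS in 45 mM KH2PO4 pH 8.2, 0.02% Tween-20, with compound, started with 1mM L-Glutamine (added stock). Glutamate oxidase/HRP/Amplex red coupled fluorescence read at start and after 30 min at RT.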
Pol iota inh – qHTS for Inhibitors of Polymerase Iota; Potency, µM (titrated, usually from 115 µM), usual class: inhibitors; Pol iota fluorescent replication assay, 10 min; DNA polymerase iota (Homo sapiens), Q9UNA4; AID 588590, 2011; 390,000 tested, 1% active
Target sequence (Q9UNA4 whole entry, looked up): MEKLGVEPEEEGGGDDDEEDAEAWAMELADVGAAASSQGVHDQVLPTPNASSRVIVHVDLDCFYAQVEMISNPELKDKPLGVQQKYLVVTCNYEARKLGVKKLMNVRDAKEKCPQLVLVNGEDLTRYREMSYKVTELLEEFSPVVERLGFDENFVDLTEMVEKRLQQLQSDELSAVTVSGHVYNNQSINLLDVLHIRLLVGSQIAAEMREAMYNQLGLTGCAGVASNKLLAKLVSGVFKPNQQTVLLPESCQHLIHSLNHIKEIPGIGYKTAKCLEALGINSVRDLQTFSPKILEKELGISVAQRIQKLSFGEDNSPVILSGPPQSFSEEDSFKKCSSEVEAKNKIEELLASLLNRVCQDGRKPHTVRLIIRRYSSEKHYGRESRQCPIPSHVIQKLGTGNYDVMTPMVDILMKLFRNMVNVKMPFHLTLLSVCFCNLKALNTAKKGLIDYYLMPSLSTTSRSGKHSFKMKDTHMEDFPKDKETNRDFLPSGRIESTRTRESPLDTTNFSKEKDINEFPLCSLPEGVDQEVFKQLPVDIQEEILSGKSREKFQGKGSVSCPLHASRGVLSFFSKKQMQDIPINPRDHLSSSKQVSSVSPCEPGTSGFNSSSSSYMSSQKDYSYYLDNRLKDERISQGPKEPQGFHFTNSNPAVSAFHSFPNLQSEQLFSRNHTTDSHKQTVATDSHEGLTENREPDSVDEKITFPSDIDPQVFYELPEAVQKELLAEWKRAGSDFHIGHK
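Fluorescent replication assay read twice, at 0 min and 10 min after adding 50 nM (final) substrate. Enzyme (10 nM) and compounds were first incubated 15 min at room temperature; enzyme-free buffer wells were negative controls.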
POLH inh – qHTS for Inhibitors of Polymerase Eta | 390,000 tested, 1.2% active | Potency, µM (doses to about 114 µM), usual class: inhibitors | DNA polymerase eta (Homo sapiens), Q9Y253 | recombinant Pol eta, fluorescent DNA replication assay | AID 588591, 2011
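Pol eta at 10 nM preincubated with compounds 15 min at room temperature; reaction started with fluorescent substrate (50 nM final) and read kinetically at 0 and 10 min.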
POLK inh – qHTS for Inhibitors of Polymerase Kappa; DNA polymerase kappa (Homo sapiens), Q9UBT6; purified Pol kappa, fluorescent DNA synthesis assay, 10 min; Potency, µM (series often up to 107 µM), hits mostly inhibitors; 400,000 tested, 0.53% active
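First, compounds were pin-transferred onto 10 nM Pol kappa. After 15 min at room temperature, substrate was added to 50 nM final. Fluorescence was then measured kinetically at 0 and 10 min.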
GCN5L2 inh – qHTS Assay for Inhibitors of GCN5L2. GCN5L2 HAT assay, ThioGlo1 CoA-SH fluorescence. Potency, µM (series often up to 58.9 µM), usual class: inhibitors. 390,000 tested, 0.21% active
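Preincubate 20nM GCN5L2 with compound 15 min, RT → add 50uM ThioGlo1 + 75uM H3(1-25) + 70uM acetyl-CoA → read fluorescence 0 and 20 min. Primary qHTS; fluorescent artifacts likely.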
Pol beta inh – qHTS Assay for Inhibitors of DNA Polymerase Beta. P06746. AID 485314, 2010. Potency, µM (top dose mostly 114 µM), usual class: inhibitors. 340,000 tested, 1.3% active. Pol beta primer extension/strand displacement, fluorescence kinetic
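Reaction started by 50 nM substrate onto compound-treated Pol beta (10 nM, 15 min preincubation, room temperature); plates read at 0 min and 10 min. Normalized concentration-effect data fitted by four-parameter Hill equation.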
Numbers stand for hits; – = inactive; ? = inconclusive; · = no result given. The call rests on the fitted dose curve; in most records, active means well fitted inhibition curve with a large enough effect; inconclusive means small, poorly fitted or top-dose-only effect, or another doubt; inactive means no such curve, though single readings can be large or run the other way.

SMILES	GLS inh	Pol iota inh	POLH inh	POLK inh	GCN5L2 inh	Pol beta inh
Cc1ccc(C(=O)Nc2ccc3c4c(cccc24)CC3)cc1[N+](=O)[O-]	–	–	–	–	–	–
Cc1ccc(-c2nc3c(C)cccn3c2Nc2ccccc2C)s1	–	–	–	–	–	–
N=C1/C(=C/c2cccn2-c2ccc([N+](=O)[O-])cc2)C(=O)N=C2SC=CN12	–	?	?	–	–	?
O=C(Nc1cc(F)ccc1F)N1CCC(CN2CCOCC2)CC1	–	–	–	–	–	–
Cc1ccc(NCCN(C)C)c2c(=O)c3cc(O)ccc3sc12	–	89.1µM	?	?	·	·
CC(=O)c1cc2c(cc1NC(=O)c1c(C)nn(-c3ccc(C)cc3)c1-n1cccc1)OCO2	–	–	–	–	–	–
COc1ccc(NC(=O)COC(=O)CC2Sc3ccccc3NC2=O)cc1 (stereo unspecified)	–	–	–	–	–	·
Cc1ccccc1NC(=O)Cn1nnc(C(=O)NCCc2ccccc2)c1N	–	–	–	–	–	14µM
Cc1cc(C)cc(OCC(=O)NNC(=O)c2cc3ccccc3o2)c1	–	–	–	–	–	–
Cc1ccc(C)c(Nc2nc3ccc(C)cc3n3cnnc23)c1	–	–	–	–	–	–
Nc1ccccc1N=c1ssnc1Cl	–	?	–	–	28.2µM	–
O=[N+]([O-])c1c(NCCCO)cc(Sc2ccc(Cl)cc2)c2nonc12	–	–	–	–	–	–
CCCCNS(=O)(=O)c1cc(-c2nn(C)c(=O)c3ccccc23)ccc1C	–	?	?	?	–	35µM
Cc1ccc(N=c2ssnc2Cl)cc1	–	?	–	–	20µM	–
CCN(CC)C(=O)CSc1nc(-c2ccccc2F)nc2c1Cc1c(CO)cnc(C)c1O2	–	–	–	–	–	–
N#C/C(=C\c1ccc(-c2cccc(Cl)c2)o1)C(=O)Nc1cccc(C(F)(F)F)c1	–	89.1µM	–	–	–	–
COc1cccc(CNC(=O)c2nnn(CC(=O)Nc3ccc(C)c(C)c3)c2N)c1	–	?	?	–	–	25µM
COc1ccc(/[N+]([O-])=C/c2ccco2)cc1	–	?	89.1µM	–	–	·
O=c1cc(C(O)C[N+](=O)[O-])occ1OCc1ccccc1 (stereo unspecified)	–	25.1µM	–	?	·	·
O=C(COC(=O)/C=C/c1ccco1)NC1CCCCC1	–	–	–	–	–	·
O=C(Nc1ccc(C(=O)O)cc1)Nc1ccc([N+](=O)[O-])cc1	–	–	–	–	–	–
COc1ccc(-c2cc(C)no2)cc1S(=O)(=O)Nc1cccc(C(F)(F)F)c1	–	–	–	–	–	–
COc1ccc(CCNC(=O)C(=O)NCC(c2ccco2)S(=O)(=O)c2ccc(C)cc2)cc1 (stereo unspecified)	–	–	–	–	–	–
O=C(Nc1cc(F)ccc1F)c1cnn2c1NC(=C1CC1)C=C2C(F)F	·	–	·	–	·	·
COc1ccc2nc(SCC(=O)Nc3ccccc3)[nH]c2c1	–	–	–	–	–	28µM
SMILES	GLS inh	Pol iota inh	POLH inh	POLK inh	GCN5L2 inh	Pol beta inh
Cc1ccc2nc(-c3ccc(NC(=O)CSc4ccccc4)cc3)[nH]c2c1	–	35.5µM	–	–	–	22.4µM
Cc1[nH]n(-c2ccccc2)c(=O)c1C(c1cccc([N+](=O)[O-])c1)c1c(C)[nH]n(-c2ccccc2)c1=O	–	?	–	–	–	–
O=C(/C=C/c1ccccc1)/C=C/c1ccccc1	–	?	18µM	–	–	–
O=C(COc1ccccc1C(=O)Nc1ccccc1)Nc1ccc(Br)cc1	·	–	·	–	·	·
CCOC(=O)c1c(C)[nH]c(C(=O)OC(C(=O)N(C)C)c2ccccc2)c1C (stereo unspecified)	·	–	·	–	·	·
CCc1ccc(Nc2nnc(SCC(=O)NC(=O)CN3CCCC3=O)s2)cc1	–	45µM	45µM	–	–	·
CCN(CC)S(=O)(=O)c1cc(-c2nn(C)c(=O)c3ccccc23)ccc1C	–	?	?	–	–	45µM
CCOC(=O)c1c(NC(=O)CSc2nnc(C)s2)sc2c1CCN(C)C2	?	11µM	?	–	–	–
COc1ccc(S(=O)(=O)c2cnc3ccc(Cl)cc3c2N2CCCCC2C)cc1 (stereo unspecified)	–	–	–	–	–	–
COc1cc(/C=C2/SC(=O)NC2=O)ccc1Oc1ccc([N+](=O)[O-])cc1[N+](=O)[O-]	–	?	50.1µM	–	–	–
C=CCOc1ccc(/C=C2\SC(=S)N(NS(=O)(=O)c3ccc(C)cc3)C2=O)cc1	–	?	50µM	–	?	?
O=C1/C(=N\S(=O)(=O)c2cccs2)C([n+]2ccccc2)=C([O-])c2ccccc21	–	–	31.6µM	–	–	?
COc1cc(/C=C/c2cc[n+](C)cc2)ccc1OCC(=O)Nc1ccc(Cl)c(Cl)c1	–	–	89µM	–	–	56µM
Cc1[nH][nH]c(=O)c1C(c1ccc(O)c(Br)c1)c1c(C)[nH][nH]c1=O	12.6µM	–	–	–	–	–
O=C(CN1C(=O)S/C(=C\c2ccc(Cl)cc2)C1=O)NNC(=O)c1ccccc1O	–	?	?	–	–	50µM
CCc1nc(SCc2cc(=O)c3cc(F)ccc3[nH]2)n[nH]1	–	–	–	–	–	–
O=C(CN1C(=O)C2CCCCC2C1=O)Nc1nc(-c2ccccn2)cs1 (stereo unspecified)	–	–	?	–	–	–
O=C1NC(=S)N/C1=C/c1cccn1-c1ccc([N+](=O)[O-])cc1	–	56.2µM	?	?	–	7.94µM
CCCc1ccc(C2Sc3ccccc3NC3=C2C(=O)c2ccccc23)cc1 (stereo unspecified)	–	–	–	–	–	–
CC1CCc2nc3ncn(CC(=O)Nc4cccc(C#N)c4)c(=O)c3cc2C1 (stereo unspecified)	–	–	–	–	–	–
O=C1c2ccc(O)c(O)c2C(=O)c2c(O)ccc(O)c21	·	·	·	2.8µM	?	·
COc1ccccc1CCNC(=O)Cc1c(C)c2cc(Cl)c(O)cc2oc1=O	–	–	–	–	32µM	–
COc1cccc(-c2cc(C(=O)NC3CC3)c3ccccc3n2)c1	–	–	–	–	–	–
CC1CCN(S(=O)(=O)c2ccc3c(c2)CCC(=O)N3CC(=O)Nc2cccc(C#N)c2)CC1	–	?	79.4µM	–	–	50.1µM
Cc1ccc(CCNC(=O)c2ccc(Cn3c(=O)c4cccn4c4cccnc43)cc2)cc1	–	79µM	?	–	–	?
